Laboratory results published in PubChem BioAssay AID1159580 (chemical genetic matrix, 2015).
About 2,000 (36%) of roughly 5,500 compounds were called active. Another 18% or so got no clear call; they are omitted. Rule as the data show it: active = normalized growth mostly below about 0.91 (no sharp cut-off); inconclusive = no clear call, values can overlap the other calls; inactive = mostly above about 0.92. This is one part of the list.

Assay: chemical genetic growth profiling, strain panel (AID 1159580);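 also: tested at 20 µM; growth read once vehicle control cultures reached saturation at 30 °C; 1 = growth at the plate median or of vehicle wells; lower values mean less growth of the strain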
Conditions: S. cerevisiae deletion strains, growth OD

Measured: normalized growth

COc1ccc(C2=C(C(C)=O)C(C)=NC(=S)C2C#N)cc1 (stereo not given)
active: locus YPR135W, strain CTF4, active compounds read low 0.356
inactive: locus YAL013W, strain DEP1, active compounds read low 1.01 | locus YBR229C, strain ROT2, active compounds read low 1.02 | locus YCL061C, strain MRC1, active compounds read low 1.01 | locus YDL101C, strain DUN1, active compounds read low 1.05 | locus YDR150W, strain NUM1, active compounds read low 0.933 | locus YEL061C, strain CIN8, active compounds read low 1.04 | locus YGR078C, strain PAC10, active compounds read low 0.993 | locus YHR030C, strain SLT2, active compounds read low 0.947 | locus YHR087W, strain rtc3, active compounds read low 1.04 | locus YJL187C, strain SWE1, active compounds read low 1 | locus YJR043C, strain POL32, active compounds read low 1.04 | locus YJR075W, strain HOC1, active compounds read low 1.01 | locus YKL190W, strain CNB1, active compounds read low 0.987 | locus YLR039C, strain RIC1, active compounds read low 0.977 | locus YLR058C, strain SHM2 (second series), active compounds read low 0.994 | locus YLR085C, strain ARP6, active compounds read low 0.89 | locus YLR262C, strain YPT6, active compounds read low 0.972 | locus YML094W, strain GIM5, active compounds read low 1.12 | locus YMR219W, strain ESC1, active compounds read low 0.998 | locus YMR263W, strain SAP30, active compounds read low 0.905 | locus YMR307W, strain GAS1, active compounds read low 0.702 | locus YNL128W, strain TEP1, active compounds read low 0.983 | locus YNL153C, strain GIM3, active compounds read low 1.03 | locus YNL298W, strain CLA4 (second series), active compounds read low 0.89 | locus YNL322C, strain KRE1, active compounds read low 1 | locus YNR030W, strain Alg12, active compounds read low 0.987 | locus YOL006C, strain TOP1, active compounds read low 0.754 | locus YPL055C, strain LGE1, active compounds read low 0.97 | locus YPL241C, strain CIN2, active compounds read low 0.943
